Bioassay records (PubChem BioAssay)
Pf growth 96h: P. falciparum growth inhibition at 96 hours. P. falciparum luciferase reporter growth, 96 h. Potency, µM (highest dose often 28.7 µM), inactives show top-dose activity change, negative = inhibition, most hits filed as inhibitors. actives 6.9% (n = 320,000). AID 504834; also: potency is read from the fitted curve at half-maximal effect; % is scaled to controls: 0 for no effect and ±100 for the full control effect
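Compounds incubated with erythrocytes infected by luciferase-expressing P. falciparum (2% hematocrit, 0.05% parasitemia final) for 96 hours, 37 C in 5% CO2. Growth inhibition scored as decreased luciferase luminescence.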
Shiga inhibitor: inhibitors of Shiga toxin in Vero cells | AID 2315 | actives 9.2% (n = 290,000) | Vero cells, Shiga toxin protein synthesis inhibition reporter | inhibition, % at 38.7 µM; in the data active = inhibition mostly above about 28%, no sharp cut-off; inactive = mostly below about 43%; also: 0% is about no effect
Pf growth 48h: inhibits P. falciparum growth in the first generation, 48 h | Potency, µM (highest dose often 28.7 µM), for the others: at the top dose activity change, negative = inhibition, actives largely listed as inhibitors | P. falciparum luciferase growth in erythrocytes, 48 h | actives 5.9% (n = 310,000) | AID 504832; also: potency is read from the fitted curve at half-maximal effect; % is scaled to controls: 0 for no effect and ±100 for the full control effect
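Luminescence readout; reporter = integrated firefly luciferase in P. falciparum. RBC culture at 2% hematocrit, 0.1% parasitemia final, 37 C/5% CO2; decreased signal taken as growth inhibition.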
NS1 inh: influenza NS1 inhibition | Potency, µM (top dose mostly 46.1 µM), inactives show top-dose activity, positive = more growth | actives 0.4% (n = 270,000); calls by dose curve; also: potency is read from the fitted curve at half-maximal effect; actives are rising curves; nearly all actives have a fitted effect of over 50% in size
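A cell-based growth assay was used: compounds that relieve NS1-induced slow growth of budding yeast raise OD600. Assay medium was yeast nitrogen base with ammonium sulphate and -URA supplement, pH 6.0, with 2% galactose.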
Cycloheximide cs: affects cycloheximide protein synthesis inhibition readout, counter-screen; cell reporter, cycloheximide protein synthesis inhibition counterscreen; max response, %; actives 12% (n = 300,000); AID 2314; in the data active = max response mostly above about 13%, no sharp cut-off; inactive = mostly below about 14%; also: read at 38.3 µM for the half of the compounds with a filed dose; 0% is about no effect
* = called active by the depositor; ? = inconclusive; nt = not tested or not shown. Compounds with a hit are over-represented: about 21% of the library has one in this group of screens. Unless noted, calls follow the shape of the dose curve; as a rule, active = well fitted inhibition curve with a large enough effect; inconclusive = small, poorly fitted or top-dose-only effect, or another doubt; inactive = no such curve, though single readings can be large or run the other way.

SMILES	Pf growth 96h	Shiga inhibitor	Pf growth 48h	NS1 inh	Cycloheximide cs
NC(=O)c1ccccc1NC(=O)/C=C/c1ccc(Cl)cc1	134%	90*	127%	-6%	48*
Cc1cccc(OC(=O)n2c(=S)oc3cc(Cl)ccc32)c1	0%	-5	13%	-25%	6
O=C(NNC1=NCCCCC1)Nc1cccc(Cl)c1	111%	45	136%	nt	12*
Cc1cccc(/C=C2\Sc3ccc(C(=O)N4CCC(C)CC4)cc3N(C)C2=O)c1	24%	-3	?	27%	-5
CCOc1cccc(/C=N/Nc2ccc(S(=O)(=O)N(CC)CC)cn2)c1O	2.6µM*	15	2.9µM*	15%	-2
O=C(Oc1ccc(-c2ccccc2)cc1)N1CCCCC1	nt	65*	75%	-1%	35*
CC(C)(C)OC(=O)NCCCC[C@H](NC(=O)c1nc[nH]c1C(=O)NCC(=O)OCc1ccccc1)C(=O)OC(C)(C)C	0%	-3	?	?	-2
Cc1cc(Cl)ccc1NC(=O)C1CCN(S(C)(=O)=O)CC1	93%	-3	?	2%	-3
CCCCCCCC(=O)OCCOC(=O)CCCCCCC	nt	-6	nt	nt	-8
CC(Oc1ccccc1)C(=O)N/N=C/c1ccccn1 (stereo unspecified)	?	0	-8%	nt	14
CC1(C)CC(=O)C(C(=O)c2ccccc2)C(=O)C1	?	-6	14%	5%	-3
CC1Cc2ccccc2N1C(=O)CSc1nnnn1C(C)C (stereo unspecified)	?	-16	27%	-4%	-1
Cc1ccc2[nH]c(=O)c(CN(CCCO)S(=O)(=O)c3c(C)ccc4nsnc34)cc2c1	5.9µM*	12	0%	-15%	-1
CCCn1c(NC(=O)C2CCN(S(=O)(=O)c3cccs3)CC2)nc2ccccc21	71%	-22	10µM*	-74%	0
CCC(=O)Nc1nnc(SCCN2CCOCC2)s1	-14%	-9	24%	3%	-1
COc1ccccc1-n1c(COc2ccccc2-c2ccccc2)nnc1SCC(=O)c1c(N)n(C)c(=O)n(C)c1=O	?	5	17%	3.5µM*	-2
Cn1cccc1Cc1nnc(SCC(N)=O)n1CCc1ccccc1	?	-13	2%	-9%	-3
C[C@]12CCC3C(CCC4=C(Cl)C(=O)CC[C@@]43C)C1CCC2O (stereo partly specified)	11µM*	nt	?	nt	nt
COc1ccc(CCNCc2ccc(OCc3ccc(Cl)nc3)c(OC)c2)cc1OC	12µM*	-7	nt	-3%	-1
COc1ccccc1Nc1nnc(SCC(=O)NC2CCCC2)s1	9.3µM*	nt	12µM*	nt	nt
Cc1ccc(-n2nc(C)c(C3(O)C(=O)N(C(C)C)c4ccccc43)c2N)cc1 (stereo unspecified)	42%	-9	6%	-8%	-1
Cc1ccc(S(=O)(=O)N2CCN(C(=O)C3CCN(C(=O)c4ccccc4C)CC3)CC2)cc1C	?	-17	?	nt	-2
NS(=O)(=O)c1ccc(S(=O)(=O)N(CCc2ccccc2)Cc2ccccn2)cc1	?	-10	-12%	5%	-3
COC(=O)c1c(NC(=O)CC2SC(N)=NC2=O)sc2c1CCC(C)C2 (stereo unspecified)	3.7µM*	-11	5%	17%	-1
Cc1ccc2nc(C3CCCCC3)[nH]c2c1	?	42*	79%	-5%	38*
SMILES	Pf growth 96h	Shiga inhibitor	Pf growth 48h	NS1 inh	Cycloheximide cs
CCS(=O)(=O)c1ccc(O)c(N2C(=O)C3C4C=CC(C4)C3C2=O)c1 (stereo unspecified)	3%	-13	9%	1%	-1
CC(Oc1ccccc1)C(=O)Nc1cc(Cl)ccc1-n1cncn1 (stereo unspecified)	2.3µM*	nt	3.7µM*	nt	nt
O=C(c1ccc(C(=O)N2CCOCC2)nc1)N1CCOCC1	-25%	10	1%	5%	-3
COc1ccc(OC)c(NC(=O)COC(=O)CN2C(=O)NC3(CCCC3)C2=O)c1	-8%	nt	16%	nt	nt
O=C(CSc1nnc(SCc2ccc(Cl)cc2)s1)N1CCOCC1	?	-13	126%	-11%	23
O=C1N/C(=C/c2ccc(Br)s2)C(=O)N1c1ccccc1	-20%	65*	38%	-5%	16*
CC(=O)OC(C)(C)/C=C/C(=O)[C@](C)(O)[C@H]1[C@H](O)C[C@@]2(C)[C@@H]3CC=C4[C@H](C[C@H](O)C(=O)C4(C)C)[C@]3(C)C(=O)C[C@]12C	3.3µM*	-14	3.7µM*	-36%	-3
CC(=O)Nc1ccc2nc(-c3ccc(Br)o3)[nH]c2c1	-23%	58*	220%	-8%	55*
Cc1ccccc1CNC(=O)Nc1cccs1	-17%	66*	84%	7%	51*
O=C(NCc1ccccc1)NCc1cccs1	?	41*	73%	-1%	22*
CCNc1nc(NCC)nc(ON=C(C)C)n1	2.1µM*	-8	3.7µM*	-6%	-1
CC1CCN(c2nc(Cl)nc(Nc3ccc([N+](=O)[O-])cc3)n2)CC1	2%	-4	-3%	10%	-3
O=C(Nc1ccc2nc(-c3ccc(Br)o3)[nH]c2c1)c1ccco1	nt	74*	?	-119%	24*
CC(=O)Nc1ccc(OCc2ccc(S(=O)(=O)Cc3ccccc3)cc2)cc1	?	3	13%	2%	-3
CC(=O)Nc1ccc(-c2nc3ccc(NC(C)=O)cc3o2)cc1	35%	79*	67%	0%	34*
O=C(NCc1ccco1)c1cc(-c2cccs2)nc2ccccc12	19µM*	14	?	5%	13*
O=C(NCc1ccccc1Cl)c1ccc(NC2=NC3CS(=O)(=O)CC3S2)cc1 (stereo unspecified)	27%	6	0%	-3%	0
C/C(=N/NC(=O)CCCOc1ccc(Cl)cc1Cl)c1ccc(C)o1	?	-21	-13%	15%	2
COc1ccc(N2CC(O)=C(c3nc(-c4ccc(F)cc4)cs3)C2=N)cc1OC	-11%	20	189%	-35%	-2
O=C(CN1CCCC1)Nc1ccc([N+](=O)[O-])cc1	-10%	-7	4%	9%	-4
Cc1ccc(C)c(OCc2cc(C(=O)NC(C)c3cnn(C)c3)no2)c1 (stereo unspecified)	?	17	?	-1%	11
CCCCSc1nsc(NC(C)=O)n1	?	171*	71%	-7%	43*
COc1ccc2[nH]c(=O)c(CNc3ccccc3OC)cc2c1	-3%	5	-19%	?	11
OCCN1CCN(C(c2cccs2)c2ccc3cccnc3c2O)CC1 (stereo unspecified)	0%	15	2.1µM*	-148%	11
O=C(CCNC(=O)Cn1ccc2ccccc2c1=O)NCCc1ccccc1Cl	-19%	-7	20%	?	1
SMILES	Pf growth 96h	Shiga inhibitor	Pf growth 48h	NS1 inh	Cycloheximide cs
COc1ccc(Cl)cc1S(=O)(=O)N1CCCC(C(=O)NCCc2ccccc2)C1 (stereo unspecified)	10µM*	22	38%	-23%	4
CC(Oc1ccccc1)C(=O)N=Nc1c(O)[nH]c2ccc(Br)cc12 (stereo unspecified)	10%	-6	30%	nt	-3
COc1ccccc1NC(=S)N1CCC(c2nc3cc(C)c(C)cc3[nH]2)CC1	12µM*	0	?	?	-3
COc1ccc(S(=O)(=O)N2CCN(CC(=O)Nc3cc(Cl)ccc3Cl)CC2)cc1	10%	nt	-9%	nt	nt
O=C(NCc1ccc2c(c1)OCO2)c1ccc(-n2cnnn2)cc1	1.7µM*	-9	13%	-6%	-1
CCc1ccccc1Nc1nc(N)nc(COC(=O)c2cccn2C)n1	12%	46	-10%	7%	30*
